Bioassay records deposited in PubChem by The Scripps Research Institute Molecular Screening Center.
An excerpt weighted towards active compounds, which were near 2.9% of everything screened.
PLC-gamma1 inh – blocks human PLC-gamma1 enzyme activity; AID 720700; hit rate 0.84% among 370,000; inhibition, % at 12.2 µM; purified PLC-gamma1, fluorogenic substrate, fluorescence
PLCb3 inh – inhibitors of human phospholipase C beta3; Q01970; Purified PLC-beta3, fluorogenic substrate, fluorescence; AID 720704; inhibition, % at 12.2 µM; hit rate 0.18% among 370,000; in the data active = inhibition above about 11%;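 also: 0% = median of compound wells on plate and 100% = full blocker control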
ADAM17 inh – inhibitors of human ADAM17. P78536. recombinant ADAM17, EDANS/DABCYL FRET peptide cleavage. hit rate 0.83% among 370,000. AID 720648. inhibition, % at 6.95 µM;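 active = inhibition above the mean of compounds lying between control limits plus 3 SD, set per campaign, cut at about 8.5% in these data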;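 also: 0% = DMSO-only wells as the low control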
ADAM10 inh – inhibits human ADAM10. O14672. recombinant ADAM10, EDANS/DABCYL FRET peptide cleavage, 3 h. inhibition, % at 7 µM. hit rate 0.62% among 370,000. AID 720582;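 active = inhibition above a per-campaign cutoff equal to the mean of compounds falling between control-based bounds plus 3 SD, cut at about 20% in these data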;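 also: 0% = DMSO wells while the 100% control is not disclosed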
proKLK7 act – proKLK7 (human) activation, primary screen | P49862 | purified proKLK7, EDANS-DABCYL substrate fluorescence; 100% is mature enzyme control, 0% vehicle | activation, % at 7 µM | hit rate 0.9% among 370,000 | AID 652039;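 active = activation above the mean of all tested compounds plus 3 SD, computed per campaign excluding outliers beyond control limits, cut at about 13% in these data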
PLCgamma1 ctr – counter-screen for PLC-beta3 inhibitors: inhibitors of human PLC-gamma1; shares compounds with PLC-gamma1 inh; purified PLC-gamma1, fluorogenic substrate, fluorescence; inhibition, % at 12.3 µM; hit rate 3.1% among 3,300; AID 743258
PLCbeta3 conf – confirmation of human PLC-beta3 inhibitors; shares compounds with PLC-gamma1 inh; hit rate 1% among 3,300; AID 743261; inhibition, % at 12.3 µM; purified PLC-beta3, fluorogenic substrate fluorescence; in the data active = inhibition above about 11%
Starred values were filed as active, the others as inactive; · = no result shown. Rule as the data show it, unless noted: active = inhibition above about 9.5%; inactive = the rest.

SMILES | PLC-gamma1 inh | PLCb3 inh | ADAM17 inh | ADAM10 inh | proKLK7 act | PLCgamma1 ctr | PLCbeta3 conf
Cc1cccc(C(=O)N2CCN(c3ccc([N+](=O)[O-])c(NCc4ccco4)c3)CC2)c1 | 9.5* | -2 | 1 | 8 | 1 | -2 | -1
COc1ccc(-c2cc(CNC(=O)CN3CCN(C)CC3)on2)cc1 | 9.5* | -369 | -1 | -5 | 0 | -7 | -2
CCN1C(=O)c2cccc3c(S(=O)(=O)N(C(=O)c4ccncc4)c4ccc(OC)cc4)ccc1c23 | -22 | -27 | -34 | -105 | -48 | · | ·
CC(C)N1Cc2nnn(Cc3ccccc3)c2-c2cc(F)ccc2S1(=O)=O | 1 | 2 | 0 | 6 | 0 | · | ·
CC(NCc1ccc(OCc2ccc(Cl)cc2)cc1)C(O)c1ccccc1 (stereo not drawn) | 19* | -4 | 6 | 9 | 0 | 2 | -2
CC1=C(C(=O)OCC(Br)(Br)Br)C(c2cccc([N+](=O)[O-])c2)NC(=O)N1CCCC(=O)O (stereo not drawn) | -2 | -3 | -4 | -6 | 0 | · | ·
CCOc1ccc(/C=C/c2c([N+](=O)[O-])c(=O)n(C)c(=O)n2C)cc1 | 11* | 4 | -1 | 3 | 1 | 2 | 2
O=S(=O)(c1ccc(Br)cc1)N1CCCC1 | 4 | -3 | -1 | 0 | 0 | · | ·
CC(=O)N1C[C@@H](CO)[C@@H](N(C)C(=O)C2CCCCC2)C[C@H]1c1ccccc1 | -1 | 0 | 0 | -7 | 0 | · | ·
O=C(CSc1nnc(-c2ccccc2)n1-c1ccc(Cl)cc1)Nc1ccc2cn[nH]c2c1 | 1 | 3 | 0 | 3 | 0 | · | ·
Cc1ccc(CN2CCC[C@]3(N[C@H](c4ccc(C)cc4)[C@@H]4C(=O)N(Cc5ccccc5)C(=O)[C@@H]43)C2=O)cc1 | 9.9* | 8 | 8 | 18 | 0 | -2 | 1
C=CCC12C[C@@]3(O[C@H](c4ccc(C(F)(F)F)cc4)N=C3C[C@H](c3ccc(OC)cc3)[C@H]1C)N(Cc1ccc3c(c1)OCO3)C2=O | 1 | -7 | 4 | -11 | 0 | · | ·
O=C(Nc1cccc(S(=O)(=O)Nc2ccc(Cl)cc2)c1)c1ccccn1 | 9.7* | -7 | 4 | 3 | 0 | -5 | -3
COc1ccc(C2CC(=O)C(c3cccc(OC)c3)=CN2Cc2ccccc2)cc1 (stereo not drawn) | -22 | -30 | 3 | -1 | 0 | · | ·
CN(c1ccccc1)S(=O)(=O)c1ccc(NC(=O)c2ccccc2)cc1 | 2 | -3 | 3 | 4 | 0 | · | ·
COc1cc(C(=O)Nc2cccc3cccnc23)cc(OC)c1OC | 1 | -4 | -3 | 2 | 1 | · | ·
CCCCOCCCNC(=O)C[C@H]1C[C@@]2(C(=O)OC)C(=C[C@H](C(C)(C)C)O[C@@H]2C)N(CCC2=CCCCC2)C1=O | 0 | 1 | -2 | -14 | 0 | · | ·
O[C@H](COc1ccccc1)CN1CCC(C(O)(c2ccccc2)c2ccccc2)CC1 | 5 | 12* | 5 | 2 | 0 | -4 | -1
Cc1ccc(C(=O)NC2CCCCN(C)C2=O)c(C)c1 (stereo not drawn) | -3 | 4 | -1 | -3 | 0 | · | ·
O=S1(=O)c2c(NCc3ccco3)cccc2Oc2ccccc2CN1Cc1cn(Cc2ccc(Cl)cc2)nn1 | -50 | -76 | -8 | -9 | -8 | · | ·
COc1ccccc1C(=O)NC(=O)COc1ccc([N+](=O)[O-])cc1 | 9.8* | -2 | 5 | 7 | 0 | -4 | -1
CCOC(=O)c1[nH]c2ccccc2c1N=CN(C)C | -9 | -12 | -13 | -47 | 0 | · | ·
CC(C)OC(=O)CSc1nnc(CNc2cccc(Cl)c2)n1C | 10* | 3 | 5 | 11 | -1 | -7 | -3
CCOC(=O)[C@]12CCC=C1N(Cc1cccc3ccccc13)C(=O)[C@H](CC(=O)NCc1cccc3ccccc13)C2 | -1 | -3 | 4 | -4 | 0 | · | ·
Nc1ccc2c(c1)C(=O)C(=O)c1ccccc1-2 | 53* | 2 | -5 | -4 | 1 | 51* | 9
SMILES | PLC-gamma1 inh | PLCb3 inh | ADAM17 inh | ADAM10 inh | proKLK7 act | PLCgamma1 ctr | PLCbeta3 conf
Cc1cc(NC(=O)CCCC(=O)O)nc(C)n1 | 10* | 5 | 5 | -2 | 0 | -2 | -1
O=C(O)c1cccc(NC(=O)c2ccccc2)c1 | 11* | 8 | 6 | 13 | 0 | -2 | 1
O=C(NCc1cccnc1)Nc1ccc(Cl)c(Cl)c1 | 9.6* | -2 | 2 | 12 | 1 | -5 | -1
NCCCCC(N)c1cn([C@@H](CCC(=O)O)C(=O)N2CCNCC2)nn1 (stereo partly drawn) | 0 | 13* | 0 | 13 | 0 | -3 | 0
C[C@@H]1C=CCCO[C@]12C(=O)N(Cc1ccccc1C(F)(F)F)c1cccc(Br)c12 | 0 | -3 | -3 | -11 | 1 | · | ·
CC1(c2ccccc2)NC(=O)N(CC(=O)Nc2cc(S(=O)(=O)N3CCOCC3)ccc2Cl)C1=O (stereo not drawn) | 0 | -6 | -2 | -2 | 0 | · | ·
CCCCNS(=O)(=O)c1ccc2nc(SCC(=O)Nc3cccc(F)c3)[nH]c2c1 | 5 | 2 | 8 | 15 | 0 | · | ·
COc1ccc(CC(NC(C)=O)C(=O)NC2CCN(C(=O)Nc3ccccc3C)CC2)cc1OC (stereo not drawn) | 11* | -5 | -5 | -20 | 0 | -5 | -2
Cc1nn(-c2ccccc2)c(C)c1/C=N\NC(=O)CSc1nc2ccccc2n1Cc1ccc(Cl)cc1 | 0 | -2 | 6 | 13 | 0 | · | ·
CCN(CC)CCCn1c2c(c(SCC(=O)Nc3cc(C)cc(C)c3)nc1=O)CCC2 | 13* | 0 | 6 | -7 | 0 | 1 | -5
O=C(c1cc2c(s1)-c1ccccc1OC2)N1CCN(c2ccccc2)CC1 | -89 | -128 | -62 | -238 | -5 | · | ·
COC(=O)NNC(=O)C12CC3CC(CC(C3)C1)C2 | 14* | 5 | 1 | 5 | 0 | -6 | -3
Cc1cc(C(=O)NNC(=S)NCc2ccccc2)cs1 | -1 | 13* | 7 | 9 | 0 | -9 | 5
Cc1ccc(-c2cc(C(=O)Nc3ccccc3C(N)=O)c3ccccc3n2)o1 | -142 | -204 | -13 | -31 | 0 | · | ·
COCCSc1ccccc1C(=O)Nc1ccncc1 | -1 | 1 | -4 | -8 | 0 | · | ·
Cc1[nH]nc(Nc2ccc(C(C)C)cc2)c1[N+](=O)[O-] | 11* | -4 | 8 | 20 | 0 | -3 | -2
CCCc1cc(NCc2ccccn2)n2c(nc3ccccc32)c1C#N | -155 | -236 | -78 | -267 | -6 | · | ·
Cc1nc2cc(C(=O)N3CCN(C(=O)OCc4ccccc4)CC3)ccc2n1C1CCCC1 | 4 | 2 | 0 | 8 | 1 | · | ·
CC1CCC(C(C)C)C(OCC(O)C[N+]2(C)CCCCC2)C1 (stereo not drawn) | 11* | 0 | 3 | 6 | 0 | -3 | -1
